Many of the other results were omitted from the sample, so hits are more common in it than they were.
IMPase Li cell: membrane-permeable IMPase blocker, potentiated with lithium | CHO-M1 cells, IP1 TR-FRET (IP-One), carbachol + lithium | 0.35% of 210,000 active | AID 1457 | Potency, µM (titrated, usually from 59.4 µM), inactives show at the highest dose activity, negative = IMPase inhibition, actives largely listed as inhibitors;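 also: IP1 builds up when IMPase is blocked and the TR-FRET signal falls; plate controls were basal vehicle for no effect and high inhibitor control for full effect; nearly all actives have a fitted effect of over 50% in size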
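Test compounds were applied to CHO-M1 cells previously cultured for 16–30 h at 2000 per well. A small lithium amount accompanied them; after 30 min at 37C, IP1 was quantified by TR-FRET.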
ERK EGF block: inhibitors of EGF-stimulated ERK signaling pathway. HEK293-V1b, EGF-stimulated phospho-ERK AlphaScreen. Potency, µM (highest dose often 11.5 µM), inactives show at the top dose activity change, negative = inhibition, usual class: inhibitors. 0.41% of 130,000 active;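 also: plate controls were stimulated vehicle wells for no effect and unstimulated vehicle basal for full effect; nearly all actives have a fitted effect of over 55% in size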
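In this qHTS, HEK293 cells with stable type-1 vasopressin (V1b) receptor were exposed to compound at 37C for 30 min, stimulated 5 min with EGF at 25 nM, lysed, and probed for phospho-ERK by AlphaScreen.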
NPSR antag: neuropeptide S receptor (human) antagonism, cAMP | Q6W5P4 | CHO-NPSR cells, cAMP TR-FRET, antagonist mode | AID 1461 | Potency, µM (doses to about 38.3 µM), for inactives: top-dose activity change, negative = inhibition, usual class: inhibitors | 1% of 220,000 active; also: nearly all actives have a fitted effect of over 50% in size
Target sequence (Q6W5P4 whole entry, looked up): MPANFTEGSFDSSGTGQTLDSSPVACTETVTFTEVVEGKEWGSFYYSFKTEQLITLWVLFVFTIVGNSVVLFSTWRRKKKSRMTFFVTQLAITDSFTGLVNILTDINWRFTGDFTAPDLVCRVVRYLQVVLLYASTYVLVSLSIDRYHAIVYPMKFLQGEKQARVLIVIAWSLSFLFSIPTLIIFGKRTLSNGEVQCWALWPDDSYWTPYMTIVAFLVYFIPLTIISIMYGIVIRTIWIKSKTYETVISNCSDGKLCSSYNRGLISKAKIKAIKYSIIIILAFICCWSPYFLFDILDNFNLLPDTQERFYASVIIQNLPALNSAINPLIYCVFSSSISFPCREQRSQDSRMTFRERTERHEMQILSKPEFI
* marks the source's active call; other numbers are inactive results; ? = inconclusive; · = no result given; [ ] = dose if it differs, or a comment. Calls follow the shape of the dose curve; as a rule, active = well fitted curve in the direction sought with a large enough effect; inconclusive = small, poorly fitted or top-dose-only effect, or another doubt; inactive = no such curve, though single readings can be large; an effect the other way counts as inactive or inconclusive. Unless noted, % is scaled to controls: 0 for no effect and ±100 for the full control effect; potency is read from the fitted curve at half-maximal effect.

SMILES	IMPase Li cell	ERK EGF block	NPSR antag
CC(C)NC[C@@H](O)COc1ccccc1-n1cccc1	2%	2%	·
CO[C@H]1C[C@@H]2CC[C@@H](C)[C@@](O)(O2)C(=O)C(=O)N2CCCC[C@H]2C(=O)OC([C@H](C)C[C@@H]2CC[C@@H](O)[C@H](OC)C2)CC(=O)[C@H](C)/C=C(\C)[C@@H](O)[C@@H](OC)C(=O)[C@H](C)C[C@H](C)/C=C/C=C/C=C/1C (stereo partly drawn)	11%	·	·
Cc1cccc(Cn2cc(SCC(=O)Nc3nccs3)c3ccccc32)c1	58%[38.3 µM]	·	?
c1ccc(CN(CCN(Cc2ccccn2)Cc2ccccn2)Cc2ccccn2)nc1	54%	·	·
COc1cccc2[nH]c3c(N4CCc5ccccc5C4)ncnc3c12	·	22µM*	-35%
CCCN1/C(=C2/SC(=S)N(CC)C2=O)C=Cc2ccccc21	77%[38.3 µM]	·	?
CC(=O)N1CCN(c2nc(CC(C)C)c3c(c2C#N)CCC3)CC1	0%[38.3 µM]	·	-8%[46.1 µM]
CCCCN1C(=O)C(=Nc2cccc3cnccc23)c2ccccc21	5%	?	-44%
CNc1ncncc1-c1ccccc1C	-1%	·	·
COc1cc(O)c2c(O)c3c(c4c2c1[C@@]1(C4)C(C)=CCCC1(C)C)[C@H](O)[C@@]1(O)CC(=O)C(C(N)=O)=C(O)[C@]1(O)C3=O	-3%	·	·
O=C(NCCC1=CCCCC1)c1coc(=O)c(Br)c1	28µM*	·	0%[46.1 µM]
CCOc1ccc(C2/C(=C(\O)c3ccc(OC)c(OC)c3)C(=O)C(=O)N2c2cc(C)on2)cc1OC (stereo not drawn)	-15%[38.3 µM]	·	-11%[46.1 µM]
CC=C1C2C=C(C)CC1(N)c1ccc(=O)[nH]c1C2 (stereo not drawn)	10%	·	·
COc1cccc(-c2ccc3ncnc(N(C)C)c3c2)c1	15%	·	·
CC12CCC3c4ccc(OCc5ccccc5)cc4CCC3C1CC(O)C2O (stereo not drawn)	19%	?	·
CCOC(=O)C1=C(N)Oc2ccc(Br)cc2C1C(C#N)C(=O)OCC (stereo not drawn)	-11%	·	·
CCc1c(C)sc(NC(=S)Nc2nc(C)cc(C)n2)c1C(=O)OC	14%	-1%	-43%
Cn1c(=O)cc(SCC(=O)NCC2CCCO2)c2ccc(Cl)cc21 (stereo not drawn)	?	2%	10µM*
Cc1ccc(F)c([C@H]2[C@H]3C=CC[C@@H](C)[C@@H]3C(=O)N2Cc2ccccc2)c1	·	3%[57.5 µM]	?
Cc1ccc(-n2c(=O)[nH]c3c(oc4ccccc43)c2=O)cc1	-5%	5%	-21%
C=C1CC[C@H](O)C/C1=C/C=C1\CCC[C@]2(C)C([C@H](C)CCCC(C)(C)O)CC[C@@H]12 (stereo partly drawn)	-1%	·	·
Cc1ccc(-c2csc(=Nc3cccnc3)n2CCCN2CCCC2=O)cc1C	3%	-5%	14%
CC(=O)Nc1sc(N/N=C/c2ccc(C)cc2)nc1-c1ccc(C)cc1	·	-2%[57.5 µM]	-3%
CC(=O)Nc1sc(/C(C#N)=C/c2ccc(Cl)c(Cl)c2)nc1-c1ccc(C)cc1	13µM*	-1%	-35%
CS(=O)(=O)Nc1ccc(Nc2c3ccccc3nc3ccccc23)cc1	0%	·	·
SMILES	IMPase Li cell	ERK EGF block	NPSR antag
COc1ccccc1-[n+]1c(C)cc(/C=C2\Sc3ccccc3N2C)cc1C	·	-33%[57.5 µM]	6.3µM*
CCn1c(=O)cc(SCC(=O)NCC2CCCO2)c2ccccc21 (stereo not drawn)	-17%[38.3 µM]	·	-23%[46.1 µM]
CCOC(=O)/C(C#N)=C\C=C1C=CN(C)C=C1	44%[38.3 µM]	·	13µM*
Cc1ccc(C(C)C)cc1NC(=O)Nc1ccc([N+](=O)[O-])cc1	·	-8%[57.5 µM]	10µM*
O=S(c1ccc2ccccc2c1)c1cnns1 (stereo not drawn)	-5%[38.3 µM]	·	10µM*
Cc1c(C)c(C)c(CC2(C)CSC2)c(CC2(C)CSC2)c1C	5%	·	·
CCC(Sc1nc(-c2ccccc2)c(C#N)c(=O)[nH]1)C(=O)Nc1nnc(C)s1 (stereo not drawn)	3.2µM*	·	5%[46.1 µM]
O=S(=O)(c1ccccc1)N1CCC2(CCN(c3ccc(-c4ccccc4)cc3)CC2)CC1	1%	5%	·
CC1CCC/C=C/C(=O)c2c(O)cc(O)cc2CC(=O)O1 (stereo not drawn)	·	-14%[57.5 µM]	5µM*
Cc1ccc(Cn2ccc(NC(=O)c3cc(-c4ccc5c(c4)OCO5)on3)n2)cc1	11µM*	·	22%[46.1 µM]
CCCCNC(=S)N/N=C1\C(=O)c2cccc3cccc1c23	32%[38.3 µM]	·	-24%[46.1 µM]
CCN1CCN(Cc2c(O)ccc3c2O/C(=C\C=C\c2ccccc2)C3=O)CC1	8%	7%	4µM*
Cn1cc(C=C2C(=O)Nc3cccnc32)c2ccccc21	14%	·	·
